# According to PubChem BioAssay (NCATS):
# Results filed as inconclusive are left out. Calls of active or inactive are those of the source. Unless noted, the rule behind the calls is not given here.
# How the values were obtained:
# [1] = Immunotoxin (HA22) sensitization/mitigation study. Vehicle arm (PBS) (AID 1159510); note: potency is the fitted concentration of half-maximal effect
# [2] = Immunotoxin (SS1P) sensitization/mitigation study. Vehicle arm (DMEM) (AID 1159513); note: potency is the fitted concentration of half-maximal effect
# [3] = High-throughput drug toxicity screening in the BPDCN cell line Gen2.2 (AID 1224824); details: Gen2.2 BPDCN cells; at 45.8 µM (top of the series);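 note: cells exposed to compounds for 48 h before reading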
# How it was run: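 Seed 500 exponentially growing Gen2.2 cells/well; add compounds by pin tool; incubate 48 h, 37 °C, 5% CO2; add CellTiter-Glo, 15 min RT; read luminescence. % activity vs DMSO (100%) and bortezomib (0%).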
# [4] = High-throughput drug toxicity screening in the BPDCN cell line Cal-1 (AID 1224825); details: Cal-1 BPDCN cell viability, qHTS; at 45.8 µM (top of the series)
# How it was run: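 500 Cal-1 cells/well, RPMI + glutamine + 10% FBS (phenol red-free); cpd added by pin tool; 48 h, 37C, 5% CO2; CTG 15 min RT, lumi read. Normalised: DMSO 100%, bortezomib 9.2 uM 0%.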
# [5] = qHTS Screen of the MIPE 4.0 Collection Against Ewings Sarcoma (TC71) (AID 1259253; active = well fitted curve in the direction sought with a large enough effect; an effect the other way counts as inactive or inconclusive; note: nearly all actives have a fitted effect of over 40% in size; note: potency is the fitted concentration of half-maximal effect)
# How it was run: (§1)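 CellTiter-Glo luminescence after 48 h compound exposure (titration) gave viability; percent activity used DMSO-treated cells as no inhibition and medium-only wells as full inhibition. Cells grown in RPMI/5% FBS, dosed 4 h post-seeding.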
# [6] = qHTS Screen of the MIPE 4.0 Collection Against Ewings Sarcoma (EW8) (AID 1259255; active = well fitted curve in the direction sought with a large enough effect; an effect the other way counts as inactive or inconclusive; note: nearly all actives have a fitted effect of over 35% in size; note: potency is the fitted concentration of half-maximal effect;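 for viability: 100% = DMSO-treated cells and 0% = medium-only wells without cells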)
# How it was run: as §1
# [7] = qHTS assay to identify small molecule inhibitors of chordoma cells - UCH-1 (AID 1259355; active = well fitted curve in the direction sought with a large enough effect; an effect the other way counts as inactive or inconclusive; note: nearly all actives have a fitted effect of over 55% in size; note: potency is the fitted concentration of half-maximal effect)
# How it was run: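 Seed 800 cells per well; incubate overnight at 37 C, 5% CO2. Add test compounds (15 concentrations), then the auranofin–topoisomerase-agent combination. Incubate 48hr, add CellTiter-Glo, wait 30min, read luminescence.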
# [8] = P-glycoprotein substrates identified in KB-8-5-11 adenocarcinoma cell line, qHTS therapeutic library screen (AID 1346987; active = well fitted curve in the direction sought with a large enough effect; an effect the other way counts as inactive or inconclusive; note: nearly all actives have a fitted effect of over 65% in size; note: potency is the fitted concentration of half-maximal effect)
# How it was run: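 P-gp-mediated resistance screen: KB-8-5-11 cells treated 72 h with compounds in dose-response. CellTiter-Glo viability.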
# [9] = target: Atrial natriuretic peptide receptor 1 (Homo sapiens) (UniProt P16066); assay: Natriuretic polypeptide receptor (hNpr1) antagonism - Pilot screen (AID 1347049; calls by dose curve;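 note: agonist-evoked cGMP luminescence read 20 min after hNppA addition; % is set by controls: 0 for no effect and ±100 for the full control effect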)
# Atrial natriuretic peptide receptor 1 (Homo sapiens), sequence (P16066 whole entry, looked up): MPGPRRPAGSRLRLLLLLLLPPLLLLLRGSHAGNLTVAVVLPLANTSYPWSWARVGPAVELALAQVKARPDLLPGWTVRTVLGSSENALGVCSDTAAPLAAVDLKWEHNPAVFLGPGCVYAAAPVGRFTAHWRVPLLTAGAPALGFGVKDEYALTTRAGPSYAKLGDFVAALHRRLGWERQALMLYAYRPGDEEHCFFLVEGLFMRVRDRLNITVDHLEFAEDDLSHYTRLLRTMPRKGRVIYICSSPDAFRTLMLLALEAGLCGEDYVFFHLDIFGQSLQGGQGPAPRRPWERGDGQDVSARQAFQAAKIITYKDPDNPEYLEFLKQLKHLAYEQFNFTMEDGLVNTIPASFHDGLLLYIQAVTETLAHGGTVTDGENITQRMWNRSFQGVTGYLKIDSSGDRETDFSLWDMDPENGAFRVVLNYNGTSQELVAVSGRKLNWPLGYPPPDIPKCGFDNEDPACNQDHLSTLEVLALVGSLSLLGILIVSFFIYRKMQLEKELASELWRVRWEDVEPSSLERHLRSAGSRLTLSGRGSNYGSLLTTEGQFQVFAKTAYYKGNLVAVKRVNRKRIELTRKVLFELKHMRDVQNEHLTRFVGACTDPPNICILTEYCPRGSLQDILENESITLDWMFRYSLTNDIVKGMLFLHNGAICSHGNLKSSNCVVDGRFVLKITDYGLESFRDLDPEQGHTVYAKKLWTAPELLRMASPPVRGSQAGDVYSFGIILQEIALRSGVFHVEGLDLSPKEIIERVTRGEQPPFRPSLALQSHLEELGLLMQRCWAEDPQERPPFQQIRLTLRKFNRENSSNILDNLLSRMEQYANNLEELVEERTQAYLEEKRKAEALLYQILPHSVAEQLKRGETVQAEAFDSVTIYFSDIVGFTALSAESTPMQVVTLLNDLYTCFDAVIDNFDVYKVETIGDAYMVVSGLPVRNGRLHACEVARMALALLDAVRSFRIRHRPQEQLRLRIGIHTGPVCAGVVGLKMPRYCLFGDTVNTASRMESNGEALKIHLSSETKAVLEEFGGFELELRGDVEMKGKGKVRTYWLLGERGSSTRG
# How it was run: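 Readout is cGMP-driven firefly luciferase luminescence in HEK293 cells carrying hNpr1 and a PDE5-domain GloSensor, read before and 20 min after 0.1 nM hNppA stimulation. Cells had 2% substrate reagent for 2 h and test compound for 30 min.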
# [10] = qHTS assay for measurement of the activity of small molecule inhibitors on Zika virus induced Caspase-3 activity in human iPSC derived neural progenitor cells (hNPCs) (AID 1224857; active = well fitted curve in the direction sought with a large enough effect; an effect the other way counts as inactive or inconclusive; note: % of control where 0% means no effect; nearly all actives have a fitted effect of over 65% in size)
# How it was run: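 Caspase-3/7 induction by a 6-hour ZIKV infection was quantified with a luminescent Caspase-Glo 3/7 reagent incubated 30 minutes at room temperature. Compounds were preincubated with hNPCs for 1 hour; inhibition was calculated against uninfected and infected control wells.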
# [11] = qHTS assay for measurement of the activity of small molecule inhibitors on Zika virus induced Caspase-3 activity in human astrocytoma cells (AID 1224859; active = well fitted curve in the direction sought with a large enough effect; an effect the other way counts as inactive or inconclusive;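 note: plate controls were ZIKV-infected untreated cells for no effect and uninfected cells for full effect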)
# How it was run: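 In SNB-19 cells plated at 250 cells/well and grown 16-20 h, compounds were applied 1 h before ZIKV (2 FFU/cell). Six hours later caspase-3/7 luminescence was recorded.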
# [12] = qHTS Screen of the MIPE 4.0 Collection Against Ewings Sarcoma (RDES) (AID 1259252; active = well fitted curve in the direction sought with a large enough effect; an effect the other way counts as inactive or inconclusive; note: nearly all actives have a fitted effect of over 35% in size; note: potency is the fitted concentration of half-maximal effect)
# How it was run: as §1
# [13] = qHTS assay to identify small molecule inhibitors of chordoma cells - UCH-2 (AID 1259356; active = well fitted curve in the direction sought with a large enough effect; an effect the other way counts as inactive or inconclusive; note: % is set by controls: 0 for no effect and ±100 for the full control effect)
# [14] = P-glycoprotein substrates identified in KB-3-1 adenocarcinoma cell line, qHTS therapeutic library screen (AID 1346986; active = well fitted curve in the direction sought with a large enough effect; an effect the other way counts as inactive or inconclusive; note: nearly all actives have a fitted effect of over 60% in size)
# How it was run: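 Counter-screen: cherry-picked hits retested in the KB pair and in HEK-293 pcDNA/MDR-19 cells ± tariquidar. Primary screen used 72 h CellTiter-Glo viability in KB-3-1 and KB-8-5-11.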
# [15] = Natriuretic polypeptide receptor (hNpr1) antagonism - Pilot counterscreen GloSensor control cell line (AID 1347045; calls by dose curve; note: % is set by controls: 0 for no effect and ±100 for the full control effect)
# How it was run: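 This counterscreen uses HEK293 cells expressing the GIP/pGS-40F cGMP biosensor. Compound-treated cells are challenged with 50 uM sodium nitroprusside, and the luciferase signal is compared before and after stimulation.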
smiles,measurement,setting,value
Cc1cc2c(C(C)C)c(O)c(O)c(C=O)c2c(O)c1-c1c(C)cc2c(C(C)C)c(O)c(O)c(C=O)c2c1O,Potency,[1],8.33 µM (active)
CC(C)n1c(C=C[C@H](O)C[C@H](O)CC(=O)O)c(-c2ccc(F)cc2)c2ccccc21,Potency,[1],8.33 µM (active)
same,Potency,[2],9.35 µM (active)
Cc1nc(Nc2ncc(C(=O)Nc3c(C)cccc3Cl)s2)cc(N2CCN(CCO)CC2)n1,Potency,[1],5.9 µM (active)
same,Potency,[2],20.9 µM (active)
CC[C@@]1(O)C(=O)OCc2c1cc1n(c2=O)Cc2cc3c(CN(C)C)c(O)ccc3nc2-1,Potency,[1],0.0118 µM (active)
same,Potency,[2],5.9 µM (active)
CO[C@@H](C(=O)N1Cc2[nH]nc(NC(=O)c3ccc(N4CCN(C)CC4)cc3)c2C1)c1ccccc1,Potency,[1],0.332 µM (active)
same,Potency,[2],23.5 µM (active)
CNC(=O)c1cc(Oc2ccc(NC(=O)Nc3ccc(Cl)c(C(F)(F)F)c3)cc2)ccn1,Potency,[1],14.8 µM (active)
same,Potency,[2],20.9 µM (active)
CC(=O)O[C@@]12CO[C@@H]1C[C@H](O)[C@@]1(C)C(=O)[C@H](O)C3=C(C)[C@@H](OC(=O)[C@H](O)[C@@H](NC(=O)OC(C)(C)C)c4ccccc4)C[C@@](O)([C@@H](OC(=O)c4ccccc4)[C@H]21)C3(C)C,Potency,[1],inactive
same,Potency,[2],inactive
Cc1ccc(-c2cc(C(F)(F)F)nn2-c2ccc(S(N)(=O)=O)cc2)cc1,Potency,[1],48.1 µM (active)
same,Potency,[2],38.2 µM (active)
COc1cc2c(N3CCN(C(=O)Nc4ccc(OC(C)C)cc4)CC3)ncnc2cc1OCCCN1CCCCC1,Potency,[1],20.9 µM (active)
Cn1ccc2cc3c(cc21)CCN3C(=O)Nc1cccnc1,Potency,[1],inactive
same,Potency,[2],inactive
CS(=O)(=O)CCNCc1ccc(-c2ccc3ncnc(Nc4ccc(OCc5cccc(F)c5)c(Cl)c4)c3c2)o1,Potency,[1],20.9 µM (active)
O=C(CCCCCCC(=O)Nc1ccccc1)NO,Potency,[1],0.0959 µM (active)
same,Potency,[2],0.481 µM (active)
CN(C)C(=N)N=C(N)N,Potency,[1],inactive
same,Potency,[2],inactive
Nc1cccc2c1CN(C1CCC(=O)NC1=O)C2=O (stereo unspecified),Potency,[1],inactive
same,Potency,[2],inactive
CC1=C(/C=C/C(C)=C/C=C/C(C)=C/C(=O)Nc2ccc(O)cc2)C(C)(C)CCC1,Potency,[1],1.87 µM (active)
same,Potency,[2],23.5 µM (active)
COc1cccc2c1C(=O)c1c(O)c3c(c(O)c1C2=O)C[C@@](O)(C(=O)CO)C[C@@H]3O[C@H]1C[C@H](N)[C@H](O)[C@H](C)O1,Potency,[1],0.0118 µM (active)
same,Potency,[2],0.187 µM (active)
C#Cc1cccc(Nc2ncnc3cc(OCCOC)c(OCCOC)cc23)c1,Potency,[1],16.6 µM (active)
same,Potency,[2],4.69 µM (active)
C=CC(=O)Nc1cc2c(Nc3ccc(F)c(Cl)c3)ncnc2cc1OCCCN1CCOCC1,Potency,[1],18.7 µM (active)
same,Potency,[2],26.4 µM (active)
CCN(CCO)CCCC(C)Nc1ccnc2cc(Cl)ccc12 (stereo unspecified),Potency,[1],inactive
same,Potency,[2],inactive
CS(=O)c1ccc(-c2nc(-c3ccc(F)cc3)c(-c3ccncc3)[nH]2)cc1 (stereo unspecified),Potency,[1],inactive
same,Potency,[2],inactive
Cn1cnc2c(F)c(Nc3ccc(Br)cc3Cl)c(C(=O)NOCCO)cc21,Potency,[1],inactive
same,Potency,[2],inactive
COc1ccc2nc(S(=O)Cc3ncc(C)c(OC)c3C)[nH]c2c1 (stereo unspecified),Potency,[1],inactive
same,Potency,[2],inactive
Cc1ccc(-n2nc(C(C)(C)C)cc2NC(=O)Nc2ccc(OCCN3CCOCC3)c3ccccc23)cc1,Potency,[1],10.5 µM (active)
same,Potency,[2],inactive
CC1(CN2CCC(n3c(=O)[nH]c4ccccc43)CC2)OCc2ccccc2-n2cccc21 (stereo unspecified),Potency,[1],26.4 µM (active)
CCC(C)n1ncn(-c2ccc(N3CCN(c4ccc(OC[C@H]5CO[C@](Cn6cncn6)(c6ccc(Cl)cc6Cl)O5)cc4)CC3)cc2)c1=O (stereo partly specified),Potency,[1],0.743 µM (active)
same,Potency,[2],16.6 µM (active)
Nc1ncn([C@@H]2O[C@H](CO)[C@@H](O)[C@H]2O)c(=O)n1,Potency,[1],4.18 µM (active)
same,Potency,[2],14.8 µM (active)
CC(=O)SC[C@@H](C)C(=O)N1CCC[C@H]1C(=O)N[C@@H](Cc1ccccc1)C(=O)O,Potency,[1],inactive
same,Potency,[2],inactive
Cc1oncc1C(=O)Nc1ccc(C(F)(F)F)cc1,Potency,[1],20.9 µM (active)
CN1CC(=O)N/C1=N/C(=O)Nc1cccc(Cl)c1,Potency,[1],inactive
same,Potency,[2],inactive
Nc1ccn([C@@H]2O[C@H](CO)[C@@H](O)C2(F)F)c(=O)n1,Potency,[1],0.0121 µM (active)
COc1cc([C@@H]2c3cc4c(cc3[C@H](O)[C@H]3COC(=O)[C@H]23)OCO4)cc(OC)c1OC,Potency,[1],0.0037 µM (active)
same,Potency,[2],0.0083 µM (active)
COc1cc(Nc2c(C#N)cnc3cc(OCCCN4CCN(C)CC4)c(OC)cc23)c(Cl)cc1Cl,Potency,[1],13.2 µM (active)
same,Potency,[2],23.5 µM (active)
O=C1Nc2ccc(Cl)cc2[C@@](C#CC2CC2)(C(F)(F)F)O1,Potency,[1],42.9 µM (active)
same,Potency,[2],48.1 µM (active)
CCCc1nc2c(C)cc(-c3nc4ccccc4n3C)cc2n1Cc1ccc(-c2ccccc2C(=O)O)cc1,Potency,[1],26.4 µM (active)
same,Potency,[2],inactive
CC(C)C[C@H](NC(=O)[C@H](CCc1ccccc1)NC(=O)CN1CCOCC1)C(=O)N[C@@H](Cc1ccccc1)C(=O)N[C@@H](CC(C)C)C(=O)[C@@]1(C)CO1,Potency,[1],0.0015 µM (active)
same,Potency,[2],0.0418 µM (active)
CC(c1cc2ccccc2s1)N(O)C(N)=O (stereo unspecified),Potency,[1],inactive
same,Potency,[2],inactive
CC(C)C[C@H](NC(=O)[C@H](Cc1ccccc1)NC(=O)c1cnccn1)B(O)O,Potency,[1],0.0037 µM (active)
same,Potency,[2],0.0148 µM (active)
Fc1ccc(C(OCCN2CCN(CCCc3ccccc3)CC2)c2ccc(F)cc2)cc1,"cell viability, % of control (lower = more cytotoxic)",[3],57.3%
same,viability (% of control),[4],3.89%
same,Potency,[5],18.7 µM (active)
same,Potency,[6],20.9 µM (active)
same,Potency,[7],31.6 µM (active)
same,Potency,[8],10.5 µM (active)
same,Potency,[9],inactive
N[C@@H](Cc1ccc(N(CCCl)CCCl)cc1)C(=O)O,"cell viability, % of control (lower = more cytotoxic)",[3],5.36%
same,viability (% of control),[4],4.8%
same,Potency,[10],inactive
same,outcome,[11],inactive
same,Potency,[12],5.26 µM (active)
same,Potency,[5],9.35 µM (active)
same,Potency,[6],3.32 µM (active)
same,Potency,[8],inactive
CC(O)(CS(=O)(=O)c1ccc(F)cc1)C(=O)Nc1ccc(C#N)c(C(F)(F)F)c1 (stereo unspecified),Potency,[2],inactive
same,"cell viability, % of control (lower = more cytotoxic)",[3],9.43%
same,viability (% of control),[4],3.75%
same,Potency,[10],inactive
same,outcome,[11],inactive
same,Potency,[12],0.59 µM (active)
same,Potency,[5],2.35 µM (active)
same,Potency,[6],3.72 µM (active)
same,Potency,[8],inactive
same,Potency,[9],inactive
CNCC(O)c1ccc(O)cc1 (stereo unspecified),"cell viability, % of control (lower = more cytotoxic)",[3],145%
same,viability (% of control),[4],114%
same,Potency,[12],inactive
same,Potency,[5],inactive
same,Potency,[6],inactive
same,Potency,[7],inactive
same,Potency,[13],inactive
same,Potency,[14],inactive
same,Potency,[8],inactive
same,Potency,[15],inactive
same,Potency,[9],inactive
CN(C)[C@@H]1C(=O)C(C(N)=O)=C(O)[C@@]2(O)C(=O)C3=C(O)c4c(O)cccc4[C@@](C)(O)[C@H]3C[C@@H]12,"cell viability, % of control (lower = more cytotoxic)",[3],333%
same,viability (% of control),[4],83.2%
same,Potency,[5],3.72 µM (active)
same,Potency,[6],11.8 µM (active)
same,Potency,[7],inactive
same,Potency,[13],inactive
same,Potency,[8],inactive
